The record followed here is PubChem BioAssay (Tox21).

Test [1] concerns the target Progesterone receptor (Homo sapiens) (UniProt P06401). In words: qHTS assay to identify small molecule agonists of the progesterone receptor (PR) signaling pathway (AID 1346784; calls by dose curve; also: nearly all actives have a fitted effect of over 30% in size). An outline of the steps: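 Cells (PR-UAS-bla HEK 293T, GripTite) were plated in assay medium containing 2% charcoal-stripped FBS and incubated 6 hr. Test compounds in DMSO were added for 16 hr at 37C. FRET substrate was then loaded for 2 hr at room temperature before fluorescence reading.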
On the technique in general: qHTS replaces the single test concentration by a dilution series.

Test [2] shares this target. As to the kind of experiment: qHTS assay to identify small molecule antagonists of the progesterone receptor (PR) signaling pathway (AID 1346795; active = well fitted inhibition curve with a large enough effect in the signal ratio in the repeat runs, not every such curve was filed as active; the % refers to the signal ratio). The gist of the method:
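Antagonist mode: compounds tested against 1 nM (final) promegestone stimulation in HEK293T cells expressing PR-UAS-bla reporter, 16 hr at 37C, 5% CO2; beta-lactamase activity detected via B/G FRET substrate after 2 hr at room temperature.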

Test [3] in a line: qHTS assay to identify small molecule antagonists of the progesterone receptor (PR) signaling pathway - cell viability counter screen (AID 1346798). Also: series mostly up to about 92 µM; nearly all actives have a fitted effect of over 50% in size. The gist of the method: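 Counter screen for cytotoxicity: viability of PR-UAS-bla HEK293T cells was measured with CellTiter-Glo luminescence following 16 hr compound exposure in the presence of R5020.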
Test [4] can be described thus: qHTS assay to identify small molecule agonists of the progesterone receptor (PR) signaling pathway - cell viability counter screen (AID 1346799; calls by dose curve; also: nearly all actives have a fitted effect of over 45% in size). The gist of the method: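 Cells (PR-UAS-bla HEK293T) are plated at 3,000/well in 2% charcoal-stripped FBS medium, rested 6 hr, dosed and incubated 16 hr at 37C. CellTiter-Glo is then added and luminescence measured after 30 min at room temperature.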

Test [5] can be described thus: qHTS assay to identify small molecule antagonists of the TGF-beta/Smad signaling pathway - cell viability counter screen (AID 1346824). Also: nearly all actives have a fitted effect of over 50% in size. The gist of the method:
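SBE-bla HEK 293T cells, incubated overnight, then compound plus 0.25 ng/mL TGF-beta1 (stock added) for 5 hr at 37 C. Viability was read in the same wells by CellTiter-Glo luminescence after 30 min at room temperature.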

Test [6] is described as follows: qHTS assay to identify small molecule agonists of the TGF-beta/Smad signaling pathway - cell viability counter screen (AID 1346829). Also: top concentration of the series differs between compounds; nearly all actives have a fitted effect of over 45% in size. An outline of the steps: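 Compound-treated SBE-bla HEK 293T cells (5 hr, 37 C) were assessed for viability with CellTiter-Glo in parallel with the reporter read.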
The nature of test [7]: qHTS assay to identify small molecule agonists of the TGF-beta/Smad signaling pathway (AID 1346859; active = well fitted activation curve with a large enough effect in the signal ratio in the repeat runs, not every such curve was filed as active; the % refers to the signal ratio; also: series mostly up to about 77 µM). The gist of the method: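 Reporter line: HEK 293T with stably integrated SBE-controlled beta-lactamase. Compound exposure lasts 5 hr at 37 C and 5% CO2; substrate loading follows for 2 hr at room temperature, with emission read at 460 and 530 nm.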
The target of test [8] is Thyrotropin-releasing hormone receptor (Homo sapiens) (UniProt P34981). As to the kind of experiment: qHTS assay to identify small molecule antagonists of the thyrotropin-releasing hormone receptor (TRHR) signaling pathway (AID 1346877; active = well fitted inhibition curve with a large enough effect in the repeat runs, not every such curve was filed as active; also: series mostly up to about 51 µM). An outline of the steps: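 Intracellular calcium fluorescence, read kinetically every second over 3 min, reports TRH-evoked signalling in HEK293 cells carrying TRHR. Test compounds were added 5 min ahead of a 1 nM TRH challenge.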
Sequence of Thyrotropin-releasing hormone receptor (Homo sapiens) (P34981 whole entry, looked up): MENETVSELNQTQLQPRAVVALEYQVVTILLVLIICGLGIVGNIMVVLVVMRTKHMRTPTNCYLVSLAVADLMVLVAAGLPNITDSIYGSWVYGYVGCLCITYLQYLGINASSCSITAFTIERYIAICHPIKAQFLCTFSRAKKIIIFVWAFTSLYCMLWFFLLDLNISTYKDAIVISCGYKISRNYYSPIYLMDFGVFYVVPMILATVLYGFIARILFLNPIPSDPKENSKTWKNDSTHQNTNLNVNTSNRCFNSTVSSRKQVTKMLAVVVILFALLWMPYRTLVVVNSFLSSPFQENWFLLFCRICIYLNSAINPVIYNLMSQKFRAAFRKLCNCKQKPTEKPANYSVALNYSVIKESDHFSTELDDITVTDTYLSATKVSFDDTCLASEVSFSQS

Test [9] has the same target. As to the kind of experiment: qHTS assay to identify small molecule agonists of the thyrotropin-releasing hormone receptor (TRHR) signaling pathway (AID 1346891; calls by dose curve;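 also: HEK293 cells expressing TRHR with calcium dye readout; series mostly up to about 58 µM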). The gist of the method:
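Cells: TRHR-Hek293, seeded and incubated 18 h. Dye loading: 2 h at 37 °C. Compound added from DMSO stock by pin tool. Read-out: kinetic calcium fluorescence over 3 min.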

Test [10] in a line: Human pregnane X receptor (PXR) small molecule agonists, qHTS cell viability counter screen (AID 1346977). Also: nearly all actives have a fitted effect of over 50% in size. An outline of the steps: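 Cytotoxicity counter screen run in the same wells as the PXR luciferase assay, using PXR-Luc HepG2 cells in charcoal-stripped serum medium. Viability: CellTiter-Fluor fluorescence after 24hr compound treatment.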
A short description of test [11]: Caspase-3/7 induction in HepG2 cells by small molecules, qHTS assay (AID 1346978). Also: nearly all actives have a fitted effect of over 15% in size. The gist of the method:
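Wild-type HepG2 cells, 2,000/well, settled 5 hr at 37 C and 5% CO2, then compound-treated for 17 hr; caspase-3/7 activity read by luminescent Caspase-Glo 3/7 after 30 min at room temperature.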

Test [12] in a line: Caspase-3/7 induction in CHO-K1 cells by small molecules, qHTS cell viability counter screen (AID 1346979). Also: nearly all actives have a fitted effect of over 35% in size. An outline of the steps: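 Cytotoxicity counter screen run in parallel with the caspase-3/7 assay: CHO-K1 cells, 16hr compound treatment at 37C, then CellTiter-Fluor for 1hr before fluorescence reading.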
The nature of test [13]: Caspase-3/7 induction in CHO-K1 cells by small molecules, qHTS assay (AID 1346980). Also: nearly all actives have a fitted effect of over 15% in size. The gist of the method: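 Wild-type CHO-K1 cells exposed to compounds for 17hr at 37 C, 5% CO2. Caspase-3/7 activity then measured by Caspase-Glo 3/7 luminescence after 30min at room temperature.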
Test [14] deals with Nuclear receptor subfamily 1 group I member 2 (Homo sapiens) (UniProt O75469). As to the kind of experiment: Human pregnane X receptor (PXR) small molecule agonists, qHTS assay (AID 1346982). Also: nearly all actives have a fitted effect of over 35% in size. An outline of the steps: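 Luciferase signal from ONE-Glo (30 min, room temperature) measured activation of hPXR-driven CYP3A4 reporter expression in PXR-Luc HepG2 cells treated with compounds for 24 hr at 37 C.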
Sequence of Nuclear receptor subfamily 1 group I member 2 (Homo sapiens) (O75469 whole entry, looked up): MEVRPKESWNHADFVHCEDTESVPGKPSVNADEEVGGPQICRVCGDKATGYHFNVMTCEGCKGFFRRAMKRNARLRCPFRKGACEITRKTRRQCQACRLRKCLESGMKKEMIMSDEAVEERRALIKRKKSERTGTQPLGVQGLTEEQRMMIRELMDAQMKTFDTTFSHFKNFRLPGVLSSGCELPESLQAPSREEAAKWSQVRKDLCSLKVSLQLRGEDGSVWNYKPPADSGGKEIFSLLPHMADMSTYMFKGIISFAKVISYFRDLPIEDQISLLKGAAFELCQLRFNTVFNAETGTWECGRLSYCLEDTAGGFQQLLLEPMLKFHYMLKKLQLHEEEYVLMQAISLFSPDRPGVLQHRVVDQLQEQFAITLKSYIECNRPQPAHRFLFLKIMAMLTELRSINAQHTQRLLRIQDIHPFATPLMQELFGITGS

The target in test [15] is Acetylcholinesterase (Homo sapiens) (UniProt P22303). As to the kind of experiment: Acetylcholinesterase (AChE) small molecule antagonists: colormetric cell-based qHTS assay (AID 1347395; calls by dose curve; also: nearly all actives have a fitted effect of over 30% in size; also: potency is read from the fitted curve at half-maximal effect). The gist of the method:
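Cells (SH-SY5Y, 2,000 per well) are seeded and left overnight at 37 C. Compound is added for 30 min, then DTNB and acetylthiocholine for a further 90 min at 37 C before absorbance-based thiocholine detection.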

The target is the same in test [16]. As to the kind of experiment: Acetylcholinesterase (AChE) small molecule antagonists: enzyme-based qHTS assay (AID 1347397; calls by dose curve; also: nearly all actives have a fitted effect of over 55% in size). The settings on record: Potency: AChE enzyme activity inhibition. The gist of the method: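 Recombinant human AChE (50 mU/mL) preincubated with compound 30 min at room temperature; acetylthiocholine plus DTNB then added, and thiocholine formation read colorimetrically after 10 min at room temperature. DMSO served as vehicle control.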

The nature of test [17]: Caspase-3/7 induction in HepG2 cells by small molecules, qHTS cell viability counter screen (AID 1346981). Also: series mostly up to about 92 µM; nearly all actives have a fitted effect of over 30% in size. An outline of the steps: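 HepG2, WT, 2,000 cells/well; 5 hr pre-incubation 37 C/5% CO2; compound pin-transferred from DMSO; 16 hr exposure; CellTiter-Fluor, 1 hr; fluorescence read.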

Unmarked numbers belong to inactive results. Inconclusive results are not listed. Calls of active or inactive are those of the source. Unless noted, calls follow the shape of the dose curve; as a rule, active = well fitted curve in the direction sought with a large enough effect in the repeat runs; inconclusive = weak or mixed curves; inactive = no such curve, though single readings can be large; an effect the other way counts as inactive or inconclusive.

Sequence of Progesterone receptor (Homo sapiens) (P06401 whole entry, looked up): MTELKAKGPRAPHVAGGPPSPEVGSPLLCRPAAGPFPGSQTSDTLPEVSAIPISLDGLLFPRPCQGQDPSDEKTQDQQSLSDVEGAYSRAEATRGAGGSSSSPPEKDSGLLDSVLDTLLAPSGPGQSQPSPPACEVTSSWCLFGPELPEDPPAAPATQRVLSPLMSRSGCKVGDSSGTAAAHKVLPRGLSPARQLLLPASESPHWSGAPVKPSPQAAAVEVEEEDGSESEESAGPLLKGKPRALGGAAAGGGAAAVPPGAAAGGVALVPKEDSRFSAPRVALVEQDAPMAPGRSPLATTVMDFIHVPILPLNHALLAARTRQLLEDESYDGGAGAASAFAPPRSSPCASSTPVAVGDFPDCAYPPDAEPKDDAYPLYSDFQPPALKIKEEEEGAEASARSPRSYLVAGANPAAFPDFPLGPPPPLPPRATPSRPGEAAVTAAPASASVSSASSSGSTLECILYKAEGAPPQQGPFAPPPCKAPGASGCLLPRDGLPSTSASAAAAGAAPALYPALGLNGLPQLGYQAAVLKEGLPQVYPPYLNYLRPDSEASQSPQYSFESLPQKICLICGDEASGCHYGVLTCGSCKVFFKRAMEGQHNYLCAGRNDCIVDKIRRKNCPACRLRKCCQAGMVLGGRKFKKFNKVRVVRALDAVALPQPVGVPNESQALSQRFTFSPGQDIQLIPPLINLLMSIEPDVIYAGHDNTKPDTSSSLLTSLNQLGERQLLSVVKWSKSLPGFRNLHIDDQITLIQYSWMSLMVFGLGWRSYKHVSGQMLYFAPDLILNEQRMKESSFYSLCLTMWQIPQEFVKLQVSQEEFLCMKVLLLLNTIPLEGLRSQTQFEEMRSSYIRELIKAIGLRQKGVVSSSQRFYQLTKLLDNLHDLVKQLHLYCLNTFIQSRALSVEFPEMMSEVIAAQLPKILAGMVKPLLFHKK
Sequence of Acetylcholinesterase (Homo sapiens) (P22303 whole entry, looked up): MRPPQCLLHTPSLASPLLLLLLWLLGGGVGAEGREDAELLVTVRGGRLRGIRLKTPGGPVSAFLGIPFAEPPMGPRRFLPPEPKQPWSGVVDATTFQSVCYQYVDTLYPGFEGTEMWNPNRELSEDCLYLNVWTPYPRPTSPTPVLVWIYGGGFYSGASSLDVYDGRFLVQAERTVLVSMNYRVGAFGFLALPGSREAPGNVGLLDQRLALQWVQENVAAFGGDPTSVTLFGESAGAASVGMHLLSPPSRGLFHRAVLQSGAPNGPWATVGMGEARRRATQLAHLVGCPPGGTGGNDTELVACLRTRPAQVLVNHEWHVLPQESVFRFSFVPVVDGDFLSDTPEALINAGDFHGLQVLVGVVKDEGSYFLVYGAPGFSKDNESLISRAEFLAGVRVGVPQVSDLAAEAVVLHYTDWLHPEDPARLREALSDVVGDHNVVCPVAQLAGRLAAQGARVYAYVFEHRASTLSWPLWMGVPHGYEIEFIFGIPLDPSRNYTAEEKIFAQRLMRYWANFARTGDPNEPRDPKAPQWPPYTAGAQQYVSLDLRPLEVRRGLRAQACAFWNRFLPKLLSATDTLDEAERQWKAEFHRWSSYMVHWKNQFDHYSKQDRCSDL

As for `CC1=NNC(=O)N(/N=C/c2cccnc2)C1`, the Potency entry in test [1], in [2], in [3], in test [4], in test [5] and in [10] was “inactive” throughout. Also, the Potency entry in test [11], in test [12], in test [13], in [14], in [15] and in test [16] was “inactive” in each case. Besides, the compound was classed as inactive in test [6], in test [7], in test [8] and in [9].
As to `CCCCOP(=O)(O)OCCCC`, the Potency result in test [1], in [2], in [3], in test [4], in [5] and in test [10] was “inactive” in each case. Further, the Potency result in test [11], in test [12], in test [13], in [17], in [14] and in [15] was “inactive” each time. Also, in test [16], the Potency result is “inactive”. Further, the call in [6], in test [7], in test [8] and in [9] was inactive.
As to `C[N+](=O)[O-]`, the Potency entry in [1], in test [2], in [3], in test [4], in test [5] and in test [10] was “inactive” each time. For the same compound, the Potency entry in [11], in [12], in test [13], in test [17], in [14] and in test [15] was “inactive” each time. The Potency entry in [16] is “inactive”. The outcome in test [6], in test [7], in test [8] and in [9] was inactive.
Take `CCc1cc2c(s1)-n1c(C)nnc1CN=C2c1ccccc1Cl`: the Potency entry in [1], in test [2], in test [3], in test [4], in test [5] and in test [10] was “inactive” each time. In addition, the Potency entry in test [11], in test [12], in test [13], in test [17], in test [15] and in [16] was “inactive” each time. The call in [6], in [7], in test [8] and in test [9] was inactive.
Consider `OCCBr`, for which the Potency result in test [1], in [2], in [3], in [4], in [5] and in test [10] was “inactive” each time. Moreover, the Potency result in test [11], in [12], in [13], in test [17], in test [14] and in test [15] was “inactive” throughout. Moreover, the result in [6], in test [7], in [8] and in test [9] was inactive.
`ClCC(Cl)Cl`: the Potency entry in test [1], in [2], in [3], in [4], in test [5] and in [10] was “inactive” each time. Moreover, the Potency result in test [11], in test [12], in test [13], in test [17], in [14] and in test [16] was “inactive” throughout. For the same compound, the outcome in test [6] and in test [7] was inactive. The Potency in test [15] is 36.8 µM (active).
Take `CCC#N`: the Potency result in test [1], in test [2], in [3], in test [4], in [5] and in test [10] was “inactive” throughout. The Potency result in [11], in test [12], in [13], in test [17], in [14] and in test [15] was “inactive” each time. The compound was classed as inactive in test [7], in [8] and in test [9].
In the case of `COC(=O)c1ccccc1S(=O)(=O)NC(=O)N(C)c1nc(C)nc(OC)n1`, the Potency result in test [1], in [2], in test [3], in test [4], in [5] and in test [10] was “inactive” each time. Moreover, the Potency result in [11], in test [12], in test [13], in test [14] and in test [16] was “inactive” throughout. In addition, the compound was classed as inactive in test [6], in [7], in test [8] and in test [9].
